From PubChem
Measles CPE – protection of cells from measles virus | 140,000 compounds, 1.5% hits | protection (pct of control), % at 4 µM | Measles virus-infected cells, CPE protection, absorbance | AID 841; in the data active = protection mostly above about 24%, no sharp cut-off; inactive = mostly below about 26%
CYP2C9 act – activators of human CYP2C9; 96,000 compounds, 1.4% hits; AID 1024; activation factor at 5 µM; recombinant CYP2C9, luciferin-H conversion, luminescence; active compounds read high; factor 1 = untreated enzyme, 0 = blocked;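 active = activation factor of 2 or more for CYP2C9 at a 5 µM dose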;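 note: 0 = sulfaphenazole-blocked wells and 1 = vehicle-only wells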
Target sequence (P11712 whole entry, looked up): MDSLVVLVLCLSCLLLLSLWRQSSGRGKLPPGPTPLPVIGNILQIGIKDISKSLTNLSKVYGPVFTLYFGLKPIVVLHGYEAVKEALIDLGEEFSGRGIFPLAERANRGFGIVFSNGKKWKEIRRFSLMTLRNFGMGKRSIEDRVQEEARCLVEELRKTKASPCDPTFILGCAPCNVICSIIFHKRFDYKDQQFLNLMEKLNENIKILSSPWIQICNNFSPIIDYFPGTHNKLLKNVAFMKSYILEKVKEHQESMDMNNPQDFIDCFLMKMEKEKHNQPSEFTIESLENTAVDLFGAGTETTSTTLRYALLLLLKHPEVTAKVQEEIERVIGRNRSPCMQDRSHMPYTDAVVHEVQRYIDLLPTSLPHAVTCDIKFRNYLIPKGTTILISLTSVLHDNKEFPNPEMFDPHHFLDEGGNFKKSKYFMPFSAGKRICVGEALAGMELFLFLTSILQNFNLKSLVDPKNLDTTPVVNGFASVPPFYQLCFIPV
CYP2C9 inh – blocks human cytochrome P450 2C9 | inhibition, % at 5 µM | CYP2C9 Supersomes, luciferin-H conversion, luminescence | AID 777 | 96,000 compounds, 20% hits;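 active = blocking of liver enzyme CYP2C9 beyond about 50% at 5 µM, limit read from the data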
CYP2C19 activ – cytochrome P450 2C19 (human) activation; recombinant CYP2C19, luciferin-H EGE luminescence; active compounds read high; 0 = fully inhibited enzyme, 1 = untreated enzyme; P33261; AID 1025; activation factor at 5 µM; 96,000 tested, under 10 active;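 active = activation factor of at least 2 at 5 µM in the primary screen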;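 note: 0 = wells with 2.5 mM tranylcypromine and 1 = vehicle-only wells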
CYP2C19 inh – inhibitors of human CYP2C19; 96,000 compounds, 21% hits; inhibition, % at 5 µM; P33261; CYP2C19 Supersomes, luciferin-H EGE luminescence, 30 min;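 active = CYP2C19 inhibition above a set limit at 5 µM in the primary screen, cut at about 50% in these data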;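 note: plate controls were negative control wells for no effect and 2.5 mM tranylcypromine positive control for full effect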
Active calls of the source: *; / = no result shown. Rows were chosen to be rich in hits. Some 22% of all compounds tested hit in one or more screens of this group.

SMILES	Measles CPE	CYP2C9 act	CYP2C9 inh	CYP2C19 activ	CYP2C19 inh
CC(=O)c1ccc(NC2=C(N3CCOCC3)C(=O)c3ccccc3C2=O)cc1	22	0.5	48	0.4	61*
O=C(CSc1nc2ccccc2n1CC(=O)NCc1ccccc1)NCc1ccco1	3	0.2	82*	0.2	79*
O=[N+]([O-])c1cc(C(F)(F)F)ccc1N1CCN(S(=O)(=O)c2ccc3ccccc3c2)CC1	5	1.1	-14	0.4	58*
CCCCS(=O)CC(COc1ccc(Cl)cc1)OC(=O)c1ccccc1 (centres undefined)	30	0.2	80*	0	95*
CCN(CC)CC(O)Cn1c2ccccc2c2ccccc21 (centres undefined)	7	1	1	0.9	9
CC1=C(C#N)C(NC(=O)c2ccc(C)cc2)(C(F)(F)F)C(=O)N1 (centres undefined)	20	0.8	17	0.1	92*
CC(=O)Nc1ccc(S(=O)(=O)N2CCN(c3cc(C)nc4ccccc34)CC2)cc1	14	0.3	66*	0.6	45
Cc1nc(NCc2ccc3c(c2)OCO3)c2oc3ccccc3c2n1	19	/	/	/	/
COc1ccc(S(=O)(=O)NCCN2CCOCC2)c2ccccc12	26	1.6	-64	0.1	92*
CCN(CC)S(=O)(=O)c1ccc(OC)c(NC(=O)CSc2ccccc2)c1	8	0.1	89*	0.5	50
CCOC(=O)c1cccc(NC(=O)C2CCCN2S(=O)(=O)c2cccc3cccnc23)c1 (centres undefined)	13	0.1	91*	0.7	34
COc1ccc(N(CC(=O)Nc2cc(OC)ccc2OC)S(C)(=O)=O)cc1	8	/	/	/	/
CCOC(=O)c1[nH]c2ccc(OCC)cc2c1NC(=O)CN1CCCC(C)C1 (centres undefined)	4	0.4	60*	0.2	78*
O=C(CSc1nnc(-c2ccncc2)n1Cc1ccco1)Nc1nccs1	3	/	/	/	/
CCc1ccc(OCC(=O)N/N=C/c2cc([N+](=O)[O-])ccc2N2CCCCCC2)cc1	12	/	/	/	/
COc1ccc(CCCc2nnc(SCC(=O)Nc3cc(C)ccc3C)o2)cc1	10	0.4	63*	0.5	46
Cn1c(SCC(=O)NCc2ccc(F)cc2)nc2ccccc21	17	3.1*	-214	0.7	30
CCN(CC)S(=O)(=O)c1ccc(C(=O)OCC(=O)N2CCN(C(=O)c3ccco3)CC2)cc1	11	0	96*	0.8	15
CN(C)C(=O)c1cn(N(C)c2ncc(C(F)(F)F)cc2Cl)c(=O)c2ccccc12	3	0.2	80*	0.5	53*
COc1cc2cc(CN(C(=O)NC3CCCCC3)C3CCCC3)c(=O)[nH]c2cc1OC	22	0.9	6	1	-3
O=C1c2ccccc2C(=O)N1CCCc1nc2ccccc2c(=O)n1-c1cccnc1	4	0.4	63*	0.5	48
CCSc1nnc(NC(=O)COc2ccc3ccccc3c2)s1	17	0.3	68*	0.4	60*
COc1ccc(S(=O)(=O)N2CCN(S(=O)(=O)c3ccc(C(F)(F)F)cc3)CC2)cc1C	8	1	4	1	3
COc1cc(N2CCCC2)ccc1[N+](=O)[O-]	7	/	/	/	/
CC(=Nc1ccccc1)C1=C(O)CCCC1=O	7	/	/	/	/
SMILES	Measles CPE	CYP2C9 act	CYP2C9 inh	CYP2C19 activ	CYP2C19 inh
CC(C)C(=O)Nc1ccc(S(=O)(=O)Nc2nccc(/C=C/c3ccccc3)n2)cc1	36	/	/	/	/
O=C1Cn2c(nc3ccccc32)N1c1cccc(C(F)(F)F)c1	23	0.7	31	0.4	59*
COc1cccc(C2/C(=C(\O)c3ccc(OC)c(OC)c3)C(=O)C(=O)N2c2cc(C)on2)c1 (centres undefined)	22	1.1	-11	1.1	-13
CSc1ccc(/C=N/n2c(C)cc(C)cc2=O)cc1	10	1.2	-16	1	1
Cc1ccc(CN2CC(C(=O)Nc3cccc(S(=O)(=O)N4CCCCC4)c3)CC2=O)cc1 (centres undefined)	6	/	/	/	/
CCOc1cc(C(=O)N(C)c2ccccc2)cc(OCC)c1OCC	4	0.8	22	0.4	57*
CCOC(=O)N1C(=O)C2(CCCCC2)N(c2ccccc2Cl)C1=S	10	/	/	/	/
CCn1c(SCC(=O)Nc2ccc(C(C)=O)cc2)nc2nc3c(cc2c1=O)CCCC3	0	0.3	68*	0.6	42
CCSC1=C(C#N)C(c2ccccc2Cl)CC(=O)N1 (centres undefined)	19	0.8	18	0.7	30
O=C(C1CCCN1S(=O)(=O)c1cccc2cccnc12)N1CCN(c2ccccc2)CC1 (centres undefined)	5	0.4	61*	0.8	16
